The list is not random: actives were taken first. Their share in the collection is about 14%.
HCV inh – blocks hepatitis C virus | Huh7.5.1 HCVcc-Cre infection, luciferase reporter, 44 h | Potency, µM (doses to about 41.8 µM), for inactives: top-dose activity change, negative = inhibition, usual class: inhibitors | 340,000 compounds, 3.4% hits; further: potency means the concentration at half of the fitted maximal effect
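Infectious HCV cell culture screen: compound-treated cells (1,000/well, pre-plated 4 h) are infected with HCVcc-Cre at roughly 0.5 moi and grown 44 h. Infection is quantified by luciferase signal after 15 min substrate incubation at room temperature.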
Pf growth 48h – inhibits P. falciparum growth in the first generation, 48 h. P. falciparum luciferase growth in erythrocytes, 48 h. Potency, µM (doses to about 28.7 µM), for inactives: at the top dose activity change, negative = inhibition, most hits filed as inhibitors. 310,000 compounds, 5.9% hits; further: potency means the concentration at half of the fitted maximal effect
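A one-generation exposure of luciferase-tagged malaria parasites in RPMI 1640/Albumax erythrocyte culture, 37 C and 5% CO2. Inhibition is inferred from decreased luminescence after adding detection reagent.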
MARV entry inh – Marburg virus entry inhibition | Marburg virus pseudotyped entry inhibition, cell reporter | Potency, µM (titrated, usually from 37.8 µM), for the others: at the top dose activity change, negative = inhibition, most hits filed as inhibitors | 300,000 compounds, 1.8% hits; calls by dose curve; tested in HEK293 cells; further: potency means the concentration at half of the fitted maximal effect
LASV entry inh – Lassa virus entry inhibition | Lassa virus pseudotype entry inhibition, cell reporter | Potency, µM (doses to about 37.9 µM), for the others: at the highest dose activity change, negative = inhibition, hits mostly inhibitors | 300,000 compounds, 1.2% hits; calls by dose curve; tested in HEK293 cells; further: potency means the concentration at half of the fitted maximal effect; nearly all actives have a fitted effect of over 50% in size
Pf growth 96h – P. falciparum growth inhibition at 96 hour, primary screen for plastid delayed-death inhibitors. Potency, µM (series often up to 28.7 µM), without a hit: at the highest dose activity change, negative = inhibition, actives largely listed as inhibitors. P. falciparum luciferase reporter growth, 96 h. AID 504834. 320,000 compounds, 6.9% hits; further: potency means the concentration at half of the fitted maximal effect
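Two-generation exposure (96 h) targets delayed-death phenotype. Reporter parasites carrying integrated firefly luciferase, in red cells at 2% hematocrit and 0.05% parasitemia final, kept at 37 C, 5% CO2; luminescence loss indicates inhibition.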
HCMV antiviral – human cytomegalovirus inhibition. AID 1259415. HFF cells, HCMV-luciferase reporter, 72 h; stronger effect = lower value. 410,000 compounds, 4.5% hits. activity change, negative = inhibition, % at 57.5 µM; in the data active means activity change below about -60%; inconclusive means no clear call, values can overlap the other calls; inactive means above about -39%
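Two compound doses tested in HFFs infected with HCMV-luciferase, MOI 1 PFU/cell, 72 h at 37C. Lysate luminescence read with OneGlo; data normalized against buffer-only and 10uM Salinomycin inhibitor controls.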
* = called active by the depositor; ? = inconclusive; nt = not tested or not shown; ! = not confirmed by another sample; [ ] = remark or other dose. Unless noted, the call rests on the fitted dose curve; in most records, active means well fitted inhibition curve with a large enough effect; inconclusive means small, poorly fitted or top-dose-only effect, or another doubt; inactive means no such curve, though single readings can be large or run the other way. On the % scale 0 is the no-effect control and ±100 the full control effect.

SMILES | HCV inh | Pf growth 48h | MARV entry inh | LASV entry inh | Pf growth 96h | HCMV antiviral
Cc1ccc(S(=O)(=O)N2CCC(C(=O)NCC3CC3)CC2)cc1 | 2% | 5.9µM* | 5%[46.1 µM] | -1%[46.1 µM] | 0% | -1
Cc1ccc(CNC(=O)C2CCN(S(=O)(=O)c3cn(C)cn3)CC2)cc1 | nt | nt | nt | -7%[46.1 µM] | nt | ?
Cc1ccc2nc(/C(C#N)=C\c3ccc(N4CCOCC4)o3)[nH]c2c1 | ? | 32% | ? | -29% | ? | 137
CCOC(=O)c1cn(CC)c2ccc(Br)cc2c1=O | 6% | 5.2µM* | 0% | 11% | 12µM* | 8
O=S(=O)(c1ccccc1)N1CCN(c2nc(-c3cccnc3)nc3ccccc23)CC1 | ? | ? | -8%[46.1 µM] | 14% | 8.3µM* | 2
CCN(CC)S(=O)(=O)c1ccc(NC(=O)CCc2c(C)nc3cc(-c4ccc(Cl)cc4)nn3c2C)cc1 | nt | nt | ? | ? | nt | -76*
COc1ccccc1C(=O)O[C@H]1[C@H](Cc2ccccc2)NS(=O)(=O)[C@H]2C[C@@H]3C=C[C@]12O3 | 8% | ? | nt | nt | 5.9µM* | 0
Cc1ccc(N2CC(NC(=O)C3CCCCC3)CC2=O)cc1 (stereo not given) | nt | nt | nt | 14%[46.1 µM] | nt | 52
O=C(c1ccccc1Cl)N1CCN(CCc2ccccn2)CC1 | nt | nt | 0%[46.1 µM] | 19%[46.1 µM] | nt | -8
CCOC(=O)c1[nH]c(CN2CCN(c3ccc(OC)cc3)CC2)c(C(=O)OCC)c1C | -26% | 9.3µM* | ? | -29%[46.1 µM] | 6.6µM* | -15
CCN(CC)CCOC(=O)C(C)(c1ccccc1)c1ccccc1 | nt | ? | nt | nt | 11µM* | nt
Cc1nc2cc(-c3ccccc3)nn2c(C)c1CCC(=O)N1CCN(c2ccc(F)cc2)CC1 | nt | nt | -7%[46.1 µM] | 13%[46.1 µM] | nt | ?
CCCCCOc1ccc(NC(=O)CSc2cccc3cccnc23)cc1 | 1% | 10µM* | ? | 15% | 5.2µM* | 9
CCCC1O[C@@H]2CC3C4CCC5=CC(=O)C=C[C@]5(C)C4C(OC(C)=O)C[C@]3(C)[C@]2(C(=O)COC(C)=O)O1 (stereo not given in full) | 4% | 9.3µM* | ? | ? | 1.2µM* | -1
CCCn1c(SCC(=O)N2CCN(S(=O)(=O)c3ccc(Cl)cc3)CC2)n[nH]c1=O | -11% | 10µM* | -8%[46.1 µM] | -6% | ? | -14
Cc1n[nH]c2ccc(Br)cc2c1=O | nt | nt | nt | nt | nt | -22
COC1CCC(OC2CC(C3(C)CCC4(CC(O)C(C)C(C(C)/C=C(\C)C(=O)C(C)CC(C)C(=O)O)O4)O3)OC3(OC(C4OC(O)(CO)C(C)CC4C)CC3C)C2C)OC1C (stereo not given) | 0.32µM* | nt | ? | 0.32µM* | nt | -98*
O=C(NCc1ccccn1)C1CC(c2ccc(F)cc2)=NO1 (stereo not given) | 4% | nt | ? | -2% | 2.9µM* | 61
CCn1c(/C=C/N(C)c2ccccc2)[n+](CC)c2ccc(Cl)cc21 | 32µM* | 0.74µM* | ? | 8.2µM* | 0.13µM* | -94*
CN(C)CCCN(C(=O)c1ccc(S(=O)(=O)N(C)C2CCCCC2)cc1)c1nc2ccc(Br)cc2s1 | ? | 13µM* | ? | ? | ? | -29
Cc1c(C(=O)O)sc2nc(/C=C/c3cccc(F)c3)[nH]c(=O)c12 | -10% | 4% | nt | nt | -17% | 84
COc1ccc(S(=O)(=O)N(C)C)cc1NC(=O)c1ccc2c(c1)NC(=O)C(C)S2 (stereo not given) | ? | 9.3µM* | nt | nt | 5.2µM* | 0
CC1CCC2(CC1)NC(=O)N(CC(=O)c1ccc(Cl)s1)C2=O (stereo not given) | nt | -6% | ? | ? | 0% | 1
O=C(Nc1cccc(-c2nc3ncccc3o2)c1)c1sc2cc(Cl)ccc2c1Cl | 8.9µM* | 45% | ? | -16% | 78% | 20
COc1cccc(-c2c(-c3cc(OC)cc(OC)c3)n(C)c3ccc(-c4cnc(N5CCOCC5)nc4)cc23)c1 | 4% | nt | nt | nt | nt | -65*
SMILES | HCV inh | Pf growth 48h | MARV entry inh | LASV entry inh | Pf growth 96h | HCMV antiviral
CC(C)Oc1ccc(C(=O)Nc2ncn[nH]2)cc1 | 0% | 52% | 3% | -1% | 10µM* | 78
O=C(Cc1ccc(Cl)cc1)NCCS(=O)c1ccc(Cl)cc1 (stereo not given) | -3% | 8% | ? | 3% | 1.2µM* | -18
Cc1ccc(O)c(C(=O)c2cnc3c(c2)c(=O)n(C)c(=O)n3C)c1 | ? | ? | 18%[46.1 µM] | 12% | 10µM* | -16
OC[C@H]1O[C@@H](n2cnc3c(NCc4ccco4)ncnc32)[C@H](O)[C@@H]1O | 18µM* | nt | nt | nt | nt | -39
O=[N+]([O-])c1ccccc1N/N=C/c1ccc2c(c1)OCO2 | -2% | 127% | ? | -29% | 215% | 69
O=C1C(CO)C(CO)C(CO)C1CO (stereo not given) | -3% | nt | 4%[46.1 µM] | 4%[46.1 µM] | nt | -37
CCc1ccc(NC(=O)CSc2nccn2C2CCCC2)cc1 | nt | nt | nt | -2%[46.1 µM] | nt | 2
COCOc1c2c(c(OCOC)c3c(OCOC)cccc13)C(=NNS(C)(=O)=O)C1=C2CCCC1 | nt | nt | 1%[14.2 µM] | nt | nt | nt
CCCNC(=O)/C=C/c1ccc(S(=O)(=O)Nc2ccccc2OC)cc1 | ? | -24% | ? | 5µM* | 9.3µM* | -37
COc1ccc(OC)c2[nH]c(=O)c(CCNC(=O)c3ccc(S(=O)(=O)N4CCCC4)cc3)cc12 | 11µM* | ? | ? | -23% | 55% | -7
COc1cccc(-c2cc(C(F)(F)F)n3ncc(C(=O)OC(C)C)c3n2)c1 | nt | nt | ? | -5%[46.1 µM] | nt | -18
COC[C@@H]1CCCN1c1ccc2c(c1)O[C@@H](COCc1ccccc1)CN([C@@H](C)c1ccccc1)S2(=O)=O | nt | nt | nt | nt | nt | -15
COc1ccc(N(C(=O)c2ccco2)C(C(=O)NC2CCCCC2)c2ccccc2)cc1 (stereo not given) | -14% | nt | 1% | ? | nt | -77*
OCCN1CCN(CC/C=C2/c3ccccc3CSc3ccccc32)CC1 | ? | nt | nt | nt | nt | -22
CC(C)(Oc1ccc(Cl)cc1)C(=O)N1CCN(c2ccccn2)CC1 | -24% | 15µM* | -12% | ? | nt | -20
Cc1cc(F)ccc1NCc1ccccc1-c1nnc(-c2ccccc2Cl)o1 | nt | nt | -2%[46.1 µM] | 14%[46.1 µM] | nt | 18
Nc1ccc(Nc2nc3ccccc3[nH]2)cc1 | 11% | ? | ? | ? | 0% | 12
NC(=O)c1sc2nc3c(cc2c1N)CCC3 | -1% | 68% | nt | nt | 9% | -25
COc1ccc(C(CNC(=O)CCNS(=O)(=O)c2ccccc2)N2CCOCC2)cc1 (stereo not given) | nt | nt | nt | nt | nt | -36
COc1ccc(C(=O)N2CCN(c3ccc(C(C)=O)cc3)CC2)cc1S(=O)(=O)N1CCCC1 | -20% | nt | nt | nt | nt | 65
Cc1ccc(CNS(=O)(=O)c2ccc3c(c2)n(C)c(=O)n3C)cc1 | ? | 30% | ? | ? | 20% | -66*
CCc1cccc(C)c1NC(=O)Cn1ccn(Cc2ccc(Cl)cc2)c(=O)c1=O | nt | nt | nt | 1%[46.1 µM] | nt | -24

From PubChem BioAssay
